Reference: the supplement of paper PMC6555819

The sequences below were run on VDR:RXRa (NR concentration 270 nM, RXRa partner concentration 90 nM) (assay: PBM binding z-score (relative to random genomic background probes); higher = stronger binding; sequences stand for … in GC…GCGATTGACAGCGTAGAATGAAGG).
Protocol: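 Protein-binding microarray (Agilent 4x180K custom design, double-stranded 60-nt probes: 5' GC cap, 34-nt variable region, 24-nt constant primer region; full probe sequence given). Purified or IVT nuclear receptor:RXRα heterodimers (3:1 NR:RXRα, mostly 270:90 nM) or homodimers were incubated for 1 h in PBS with 2% milk and no ligand, then detected with Alexa488 antibodies. Fluorescence from o1-orientation probes (~5 replicates averaged) was converted to z-scores against 500 random hg19 background probes. Variable regions are seed direct-repeat (DR0–DR5) sites, all their single-nucleotide variants and half-site ablations.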

| Sequence | PBM binding z-score |
| --- | --- |
| CCTAGTTGGTCAGGAGGTCACAGACCGGATATGA | 3.64 |
| ATCTCTAGGTAAAGATGGTTCAGTGAATGCAAAT | 0.607 |
| CGTGCTAGGTCATGGTCAGCTAATCTACAGTATG | 1.7 |
| ACTCGAAGGACAAAGGTCAGAGCTACGCCAGTGA | 2.96 |
| TCATTTAGGTAAAGGTGAAAGTCGAACGATATGA | 1.23 |
| GTACCAAGGTGGATAGGTCGTTGATGAGTAGGCG | -0.168 |
| CGAGCTAGGTCATTGACAGGACAGTGAATAGTAA | 2.04 |
| GCTAGCAGGCCGTTTGGGTCACTCAATGACGGGC | 0.00602 |
| CGTCCAAGGTCAAGGTCAGTGTAAGAGACTCGAA | 4.67 |
| CTACCAAGGTGAACAAGGTCGTTAATTACTATTC | 6.04 |
| ATCGAAAGGTCGAAGCTGAGTATACCCACCCGAA | 2.47 |
| CCTAGCACGCCAATCTGGGTCACTCAAGGCTTGA | 0.379 |
| ACAGTCAGGTGAGTGAAGGTAACTCAGCTGGACG | -0.663 |
| ATCTCTAGGTAAAGATAGTTCAGTCAATGCAAAT | 0.723 |
| CGTCAAAGTTCGACTAAGGTAACGTAAAGCACGC | 1.83 |
| CGTCCAAGGTCTTAGGAGGTCAGTGAAGACAGAT | 2.89 |
| CGAACGTGGGCATGAGTTGATAGCAAATGCCGAT | -0.7 |
| ACCGACAGGTGAGTGAAGGTAACTCAGCTGGACG | -0.484 |
| CGGCAAAGTTCAACTAAGGTAACGTAAAGCACGC | 4.67 |
| CCTACTGGGCCATCAGCTCATTGATATCAACGTT | -0.619 |

| Sequence | PBM binding z-score |
| --- | --- |
| ATATGTAGGTTAAGGGTCAGTCAGGTTGGTTCGC | 4.37 |
| GCTATTAGTTGAAGGGGCAACCGAATGATTCTCG | -0.246 |
| CGTTACGGGTCACTGACAGGTTATAGCATTTGGA | 3.87 |
| TCTAGTTGGTCAAAGGTCACATACTCGAAATGCG | 5.02 |
| TCGAGTAGGTTACCAATGGGGCATGCAGCTTTCT | -0.0716 |
| CGAACTAGGTCATCCACGACAGTGAATACATTGA | 2.18 |
| TCGAGTAGGTTAGGGGAATTCAGAATGGCGTCGA | -0.154 |
| TGAATGGGGTTATAAGATCAGGGAACGTTGCAAA | 2.58 |
| CAAGCTAGGTCACGAAAGGTCAAAGTCGAATGAC | 6.88 |
| TCTAATTGGTCACGGAGGTCACACACGACGGGTA | 6.1 |
| AGAACGAGGGCAATGAATTGATAGCACGGGTGGC | 0.305 |
| ATCTCTAGGTAAGACTCAGTTCAGTCAAGAACGC | 0.989 |
| TTACCAAGGTGAGCTGAGGTCGTTAATCCAACTC | 3.68 |
| TCTGTTAGGTCAGTTGGTCAGCTAACGAGCTGCC | 0.897 |
| TCATATAGGTAAAGGTGACAGTCGAACGATATGA | 0.874 |
| CCGAGTAGGTTCTGGGGCATTCAGGCAACGGTGA | -0.552 |
| TAGCCTAGGTTAGATCGGGCCAGTATACGCTATA | -0.4 |
| GCTTACGGGTCGAAGGTTATAGCATGAATAGAAT | 2.02 |
| ATACCAAGGTGATCGTGAGGTCGTTGGTACTAAC | 3.09 |
| CCGACTGGGGCAAAGGTTCCCATACTCAGTACGA | -0.179 |
